An excerpt weighted towards active compounds, which were near 4.6% of everything screened.
TRb SRC2 PPI = disrupts binding of human TR beta to SRC2. Potency, µM (doses to about 106 µM), without a hit: at the top dose activity change, negative = inhibition, most hits filed as inhibitors. actives 0.065% (n = 280,000). TRbeta-SRC2 peptide binding, fluorescence polarization; receptor liganded with 1 µM T3. P10828;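 further: potency means the concentration at half of the fitted maximal effect; plate controls were bound peptide for no effect and peptide without receptor for full effect; nearly all actives have a fitted effect of over 50% in size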
Target sequence (P10828 whole entry, looked up): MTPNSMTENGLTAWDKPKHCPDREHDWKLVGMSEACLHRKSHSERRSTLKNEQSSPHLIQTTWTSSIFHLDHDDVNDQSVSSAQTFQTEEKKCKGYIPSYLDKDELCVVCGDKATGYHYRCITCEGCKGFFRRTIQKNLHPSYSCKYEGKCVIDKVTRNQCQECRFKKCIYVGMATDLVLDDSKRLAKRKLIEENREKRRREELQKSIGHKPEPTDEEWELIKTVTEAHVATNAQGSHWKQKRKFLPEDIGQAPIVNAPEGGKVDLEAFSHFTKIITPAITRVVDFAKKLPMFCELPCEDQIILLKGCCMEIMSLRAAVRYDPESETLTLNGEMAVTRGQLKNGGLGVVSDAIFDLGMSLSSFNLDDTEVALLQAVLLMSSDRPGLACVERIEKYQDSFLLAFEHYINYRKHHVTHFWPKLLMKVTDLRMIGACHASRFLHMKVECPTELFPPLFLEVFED
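TRb LBD 0.6 uM + Texas Red SRC2 peptide 20 nM, 1 uM T3, Tris buffer w/ 5% DMSO; compound pinned, 5 h RT; FP read ex 555/em 632; normalized to unbound and bound controls.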
PNC inhibitor = blocks assembly of the perinucleolar compartment; PC3M PTB-GFP, PNC prevalence imaging, 16 h; stronger effect = lower value; actives 3.1% (n = 140,000); activity change (PNC), negative = inhibition, % at 10 µM;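 active means readout at or below -70, meaning at least 70% loss of cells showing the perinucleolar compartment, a nuclear body marking cancer cells; inconclusive means readout between -30 and a set limit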;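 further: plate controls were DMSO wells for no effect and camptothecin positive control wells for full effect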
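PC3M cells stably expressing PTB-GFP, 750–1000 cells/well, treated 16 h at 37 °C with compound (23 nl of library stock), in duplicate. After paraformaldehyde fixation and Hoechst stain, imaged at 20x; PNC prevalence scored by image analysis.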
Tau fibril ThT = tau fibrillization inhibition (ThT binding); Potency, µM (top dose mostly 57.4 µM), for inactives: at the highest dose activity, negative = inhibition, usual class: inhibitors; recombinant tau K18 P301L, heparin-induced fibrillization, ThT fluorescence; actives 2.1% (n = 270,000); P10636; further: potency means the concentration at half of the fitted maximal effect; nearly all actives have a fitted effect of over 55% in size
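ThT emission at 510 nm, taken 1 hr after adding 30 uM dye, quantifies aggregates formed when 20 uM heparin acts on human tau K18 P301L for 6 hr at 37 C.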
TR SRC2 fluor cs = alters Texas Red total fluorescence, flagging assay interference | actives 0.29% (n = 280,000) | Potency, µM (top dose mostly 106 µM), inactives show at the top dose fluorescence change, negative = quenching | TRb/SRC2 Texas Red total fluorescence interference; active means well fitted curve in either direction with a large enough effect; inconclusive means small, poorly fitted or top-dose-only effect; further: potency means the concentration at half of the fitted maximal effect
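Human TRβ ligand-binding domain (0.6 uM) and Texas Red SRC2 peptide (20 nM) in Tris buffer with 1 uM T3 and 5% DMSO were incubated with pinned compound for 5 hr at ambient temperature. Total fluorescence was computed as S + 2P (555/632 nm).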
Tau fibril FP = blocks human tau fibril formation measured by polarization; P10636; K18 P301L tau heparin fibrillization, Alexa594 FP, 6 h; Potency, µM (highest dose often 57.7 µM), for inactives: at the highest dose activity, negative = inhibition, actives largely listed as inhibitors; actives 0.39% (n = 280,000); further: potency means the concentration at half of the fitted maximal effect; nearly all actives have a fitted effect of over 55% in size
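Human K18 P301L fragment (15 uM unlabeled plus 0.24 uM Alexa 594-labeled) in 100 mM sodium acetate pH 7 with compound, aggregation induced by 20 uM heparin for 6 hr at 37 C. ThT (30 uM) added for 1 hr, then Alexa 594 FP read.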
Tau fluor counter = counter-screen for tau fibril formation inhibitors; tau K18 P301L Alexa594 fluorescence, heparin fibrillization; Potency, µM (highest dose often 57.7 µM), for inactives: top-dose activity change, negative = decrease; actives 0.93% (n = 280,000); further: potency means the concentration at half of the fitted maximal effect; nearly all actives have a fitted effect of over 55% in size
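Human tau K18 P301L (15 uM unlabeled, 0.24 uM Alexa 594-labeled) in 100 mM sodium acetate pH 7 with 20 uM heparin, 6 hr at 37 C. ThT 30 uM added, 1 hr ambient; Alexa 594 FP and total fluorescence read at 555/632 nm.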
* = called active by the depositor; [ ] = dose if it differs, or a comment. Unless noted, the call rests on the fitted dose curve; in most records, active means well fitted curve in the direction sought with a large enough effect; inconclusive means small, poorly fitted or top-dose-only effect, or another doubt; inactive means no such curve, though single readings can be large; an effect the other way counts as inactive or inconclusive. Unless noted, on the % scale 0 is the no-effect control and ±100 the full control effect.

Screening CN(NS(=O)(=O)c1ccc(Cl)cc1)c1cnn(C)c(=O)c1Cl returned TRb SRC2 PPI -1%, Tau fibril ThT -6%, TR SRC2 fluor cs -3%, Tau fibril FP -7% and Tau fluor counter -12%.
For COc1cc(NC(=S)N2CCN(c3ccccn3)CC2)cc(OC)c1OC the results were TRb SRC2 PPI -8%, Tau fibril ThT -7%, TR SRC2 fluor cs -7%, Tau fibril FP -2% and Tau fluor counter -6%.
Screening O=C(/C=C/c1ccccc1)c1ccc(O)cc1O returned TRb SRC2 PPI inconclusive, Tau fibril ThT inconclusive, TR SRC2 fluor cs -7%, Tau fibril FP inconclusive and Tau fluor counter -25%.
For CC1CC(C)CN(C(=O)CNC(=O)Cn2ccc3ccccc3c2=O)C1 (stereo not drawn) the results were TRb SRC2 PPI 11%, Tau fibril ThT 5%, TR SRC2 fluor cs 0%, Tau fibril FP -5% and Tau fluor counter -2%.
Screening O=C(CN1CCCCC1)Nc1ccc(NC(=O)c2ccc(Cl)cc2)cc1Cl returned TRb SRC2 PPI -1%, PNC inhibitor -21, Tau fibril ThT 6%, TR SRC2 fluor cs 3%, Tau fibril FP inconclusive and Tau fluor counter -20%.
Screening Nc1nc(N)c(N=Nc2ccc(S(N)(=O)=O)cc2)c(=O)[nH]1 returned TRb SRC2 PPI -1%, Tau fibril ThT 20µM*, TR SRC2 fluor cs -4%, Tau fibril FP 0% and Tau fluor counter -14%.
`Cc1cc(N=Nc2ccccc2C(=O)O)c(C)c(C)c1O` gave TRb SRC2 PPI 19%, Tau fibril ThT 0.89µM*, TR SRC2 fluor cs inconclusive, Tau fibril FP 1% and Tau fluor counter inconclusive.
Screening CN=c1scc(-c2ccco2)n1/N=C/c1ccc(O)c(O)c1 returned TRb SRC2 PPI -3%, Tau fibril ThT 7.1µM*, TR SRC2 fluor cs -4%, Tau fibril FP inconclusive and Tau fluor counter 16µM*[quencher].
`C=CC(C1=CC(=O)C(OC)=CC1=O)c1ccc(O)cc1` (stereo not drawn) gave TRb SRC2 PPI -8%, Tau fibril ThT 32µM*, TR SRC2 fluor cs -1%, Tau fibril FP inconclusive and Tau fluor counter inconclusive.
For CCOC(=O)c1c(NC(=O)c2ccc(N3C(=O)[C@@H]4[C@H](C3=O)[C@H]3C=C[C@@H]4C3)cc2)sc2c1CC(C)CC2 (stereo partly drawn) the results were TRb SRC2 PPI 1%, PNC inhibitor -125*, Tau fibril ThT 1%, TR SRC2 fluor cs -5%, Tau fibril FP -3% and Tau fluor counter -1%.
`O=C1C(=O)N(Cc2cccc([N+](=O)[O-])c2)c2ccccc21` gave TRb SRC2 PPI 3%, PNC inhibitor 155, Tau fibril ThT -13%, TR SRC2 fluor cs -1%, Tau fibril FP 5% and Tau fluor counter 3%.
For O=[N+]([O-])c1ccc(N2CCCCCC2)c([N+](=O)[O-])c1 the results were TRb SRC2 PPI -3%, PNC inhibitor -5, Tau fibril ThT -18%, TR SRC2 fluor cs 1%, Tau fibril FP -2% and Tau fluor counter -21%.
Screening COc1ccc(-c2ccc(/C=N/NC(=O)c3cccnc3)o2)c([N+](=O)[O-])c1 returned TRb SRC2 PPI -2%, PNC inhibitor 1, Tau fibril ThT 2.8µM*, TR SRC2 fluor cs -2%, Tau fibril FP inconclusive and Tau fluor counter -25%.
Screening O=C(O)CCCN1C(=O)/C(=C\c2ccco2)SC1=S returned TRb SRC2 PPI -6%, Tau fibril ThT 22µM*, TR SRC2 fluor cs -7%, Tau fibril FP inconclusive and Tau fluor counter -29%.
`Cc1cccc(S(=O)(=O)c2c(N)n(/N=C/c3ccco3)c3nc4ccccc4nc23)c1` gave TRb SRC2 PPI inconclusive, PNC inhibitor 0, Tau fibril ThT inconclusive, TR SRC2 fluor cs -6%, Tau fibril FP -1% and Tau fluor counter inconclusive.
CC1CCN(S(=O)(=O)c2cn(CC(=O)Nc3cccc(C(F)(F)F)c3)c(=O)c3ccccc23)CC1 was read as TRb SRC2 PPI 1%, Tau fibril ThT 4%, TR SRC2 fluor cs -1%, Tau fibril FP inconclusive and Tau fluor counter inconclusive.

High-throughput results: PubChem BioAssay, National Center for Advancing Translational Sciences (NCATS)
